CYP2C9 activ: CYP2C9 (human) activation; P11712; recombinant CYP2C9, luciferin-H conversion, luminescence; active compounds read high; factor 1 = untreated enzyme, 0 = blocked; activation factor at 5 µM; 96,000 tested, 1.4% active; AID 1024;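 active means activation factor of 2 or more for CYP2C9 at a 5 µM dose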;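 further: 0 = sulfaphenazole-blocked wells and 1 = vehicle-only wells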
CYP2C9 inh: blocks human cytochrome P450 2C9; CYP2C9 Supersomes, luciferin-H conversion, luminescence; inhibition, % at 5 µM; 96,000 tested, 20% active;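 active means blocking of liver enzyme CYP2C9 beyond about 50% at 5 µM, limit read from the data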
CYP2C19 inhib: blocks human cytochrome P450 2C19; P33261; CYP2C19 Supersomes, luciferin-H EGE luminescence, 30 min; inhibition, % at 5 µM; 96,000 tested, 21% active; AID 778;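 active means CYP2C19 inhibition above a set limit at 5 µM in the primary screen, cut at about 50% in these data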;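 further: plate controls were negative control wells for no effect and 2.5 mM tranylcypromine positive control for full effect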
sEH inhibitor: soluble epoxide hydrolase (human) inhibition | recombinant human sEH enzymatic activity assay | P34913 | inhibition, % at 2 µM | AID 707 | 91,000 tested, 0.34% active; in the data active means inhibition above about 80%
Target sequence (P34913 whole entry, looked up): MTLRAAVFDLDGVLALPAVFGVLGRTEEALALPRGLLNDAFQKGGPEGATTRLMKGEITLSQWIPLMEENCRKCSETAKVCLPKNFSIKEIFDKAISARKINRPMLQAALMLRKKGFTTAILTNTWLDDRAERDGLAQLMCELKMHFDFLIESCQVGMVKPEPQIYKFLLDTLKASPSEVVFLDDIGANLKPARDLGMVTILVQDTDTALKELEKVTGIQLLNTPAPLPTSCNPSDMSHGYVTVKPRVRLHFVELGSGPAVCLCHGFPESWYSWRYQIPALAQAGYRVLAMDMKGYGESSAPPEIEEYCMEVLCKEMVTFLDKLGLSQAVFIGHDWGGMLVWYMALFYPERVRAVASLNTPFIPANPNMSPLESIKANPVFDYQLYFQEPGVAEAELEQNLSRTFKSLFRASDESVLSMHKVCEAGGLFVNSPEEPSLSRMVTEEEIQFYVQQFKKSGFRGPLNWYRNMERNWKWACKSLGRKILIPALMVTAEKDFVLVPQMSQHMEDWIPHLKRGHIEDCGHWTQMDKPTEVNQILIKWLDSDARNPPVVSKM
sEH act: increases human soluble epoxide hydrolase activity; 91,000 tested, 0.04% active; purified human sEH enzymatic activity, activator screen; activation, % at 2 µM; in the data active means activation above about 37%
CYP2C19 activ: cytochrome P450 2C19 (human) activation | P33261 | recombinant CYP2C19, luciferin-H EGE luminescence; active compounds read high; 0 = fully inhibited enzyme, 1 = untreated enzyme | activation factor at 5 µM | 96,000 tested, under 10 active | AID 1025;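 active means activation factor of at least 2 at 5 µM in the primary screen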;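 further: 0 = wells with 2.5 mM tranylcypromine and 1 = vehicle-only wells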
Starred values were filed as active, the others as inactive; x = not tested or not shown. An excerpt weighted towards active compounds, which were near 27% of everything screened.

SMILES	CYP2C9 activ	CYP2C9 inh	CYP2C19 inhib	sEH inhibitor	sEH act	CYP2C19 activ
O=C(CN1C2CCC1CC(NC(=O)Nc1ccccc1)C2)NCc1ccco1 (centres undefined)	0.7	26	38	70	-69	0.6
CCN(C(=O)c1cc2cccc(OC)c2oc1=O)C1CCCCC1	x	x	x	-7	10	x
CSCCC(NC(=O)c1ccc(Cl)cc1)C(=O)NC(C)(C)C (centres undefined)	0.4	62*	44	11	-12	0.6
CN(C)c1nc(SCc2ccccc2Cl)nc2c1CCCC2	0.8	21	80*	12	-10	0.2
CCOC(=O)COc1ccc(Oc2nc(C)cc(OC)n2)nn1	1.1	-14	-7	-17	15	1.1
O=C1CCCC2=C1C(c1ccco1)Nc1ccc(C(=O)c3ccccc3)cc1N2 (centres undefined)	0.7	32	34	x	x	0.7
O=C(CN1CCCc2ccccc21)NC(=O)NCc1ccco1	0.5	46	69*	-10	7	0.3
Cc1ccc(-c2nc(CS(=O)(=O)CC(=O)N3CCCCCC3)c(C)o2)cc1	0.3	75*	56*	x	x	0.4
COc1cc2c(cc1NC(=O)C(C)N1CCN(S(=O)(=O)c3ccc(C)c(C)c3)CC1)oc1ccccc12 (centres undefined)	0.8	16	-12	13	-13	1.1
O=C(CS(=O)(=O)Cc1ccccc1)N1CCc2ccccc21	2.1*	-109	48	11	-12	0.5
Cc1nc2ncnn2c(N2CCN(C(=O)Cc3cccs3)CC2)c1C	0.9	6	1	3	-1	1
CC(C)(O)c1nnn(-c2ccccc2)c1C(F)(F)F	1.1	-10	75*	-6	3	0.3
CC(C)(C)CC(C)(C)Nc1c(-c2ccc(O)cc2)nc2cnccn12	x	x	x	16	-16	x
CCN1CCN(CC(=O)n2c3c(c4ccccc42)CC(C)CC3)CC1 (centres undefined)	1	-2	51*	8	-3	0.5
CC1(C)CC(=O)C2=C(C1)N(c1ccc(F)cc1)C(=O)CC2c1ccsc1 (centres undefined)	1	5	63*	x	x	0.4
COc1ccc(OC)c(S(=O)(=O)NCc2ccccc2)c1	1.2	-16	96*	2	-1	0
Nc1nc2ccccc2n1CCOc1ccccc1Cl	0.7	30	56*	x	x	0.4
O=C1CC(C(=O)Nc2ccccc2C(=O)O)C(c2ccccc2)O1 (centres undefined)	0.1	94*	3	-3	5	1
Cc1cccc(CSc2nnc(-c3ccco3)n2C)c1	1	3	37	-1	2	0.6
CCOC(=O)c1cc2occc2n1CC(=O)N1CCCc2ccccc21	0.1	87*	96*	3	0	0
Cc1[nH]c2ccccc2c1SCC(=O)N1CCCc2ccccc21	0.9	9	76*	1	1	0.2
CCc1nnc(NC(=O)Cn2nnc(-c3ccccc3F)n2)s1	0.3	66*	11	x	x	0.9
CCN(CC)S(=O)(=O)c1cc(C(=O)N2CCc3ccccc32)ccc1Cl	0.7	28	28	5	-3	0.7
O=C(N1CCCC1)n1c(Cc2ccccc2)nc2ccccc21	1.1	-11	18	4	-4	0.8
O=C(CN1CCC(NC(=O)Cc2ccccc2)CC1)Nc1cccc2ccccc12	0.8	23	33	15	-14	0.7
SMILES	CYP2C9 activ	CYP2C9 inh	CYP2C19 inhib	sEH inhibitor	sEH act	CYP2C19 activ
CC1(C)CC(=O)c2cnc(NC(=O)C3CCCC3)nc2C1	0.6	38	27	-13	11	0.7
Cc1ccc(-c2csc(N3CCC(NS(=O)(=O)c4ccc5c(c4)OCCO5)CC3)n2)cc1	0.4	63*	47	3	-4	0.5
c1ccc(Cc2nn3c(C4COc5ccccc5O4)nnc3s2)cc1 (centres undefined)	0.5	55*	54*	4	-5	0.5
O=C(NCCOC(=O)C1COc2ccccc2O1)C1COc2ccccc2O1 (centres undefined)	0.3	69*	88*	6	-7	0.1
OC(COc1ccccc1)CN1CCN(c2ncccn2)CC1 (centres undefined)	0.9	5	28	2	4	0.7
CC(=O)C1=C(C)NC(SCC(N)=O)=C(C#N)C1c1sccc1C (centres undefined)	0.8	19	17	-2	2	0.8
O=C(/C=C/c1ccc(Cl)c([N+](=O)[O-])c1)NCc1cccnc1	x	x	x	4	-6	x
Cc1ccc(-n2c(-c3ccccc3)cc(=O)nc2C)cc1	1.1	-8	x	6	-4	x
CCN(CC(=O)Nc1ccc(S(N)(=O)=O)cc1)S(=O)(=O)c1cc(C)ccc1OC	0	97*	-5	1	1	1.1
CCOc1ccccc1N(CC(=O)NC1CCCC1)C(=O)CCC(=O)Nc1cc(C)on1	0.2	83*	83*	3	-2	0.2
CC(C)CC(=O)Nc1ccc2oc(-c3ccncc3)nc2c1	0.3	69*	52*	x	x	0.5
O=Cc1cn(CC(=O)N2CCOCC2)c2ccccc12	x	x	x	-1	4	x
CCN(CC)c1ccc(NC(=O)c2ccco2)c(C)c1	1.3	-33	-5	6	-3	1.1
O=C(NCc1cccnc1)c1c(F)c(F)c(F)c(F)c1F	0.5	46	81*	-10	14	0.2
CC(c1ccccc1)N1CC(C(=O)N2CCN(c3ccc(F)cc3)CC2)CC1=O (centres undefined)	1.6	-55	-5	1	0	1.1
Cc1ccc(-c2nnc(CSc3nnc(COc4cccc5ccccc45)n3-c3ccccc3)o2)cc1	0.4	59*	30	-1	0	0.7
Cc1ccsc1C(=O)Nc1cc(C(C)(C)C)nn1-c1ccccc1	0.8	23	26	-9	12	0.7
c1coc(Cn2c(SCc3nc4ccccc4[nH]3)nnc2-c2cnccn2)c1	0.2	81*	67*	-6	6	0.3
Cc1[nH]c2ccccc2c1C(=O)CN1CCCCC1C (centres undefined)	1	-2	-1	-8	6	1
O=C(OCc1nc2ccccc2s1)[C@@H]1CCCN1S(=O)(=O)c1ccccc1F	0.8	18	32	-5	8	0.7
Cc1ccc(S(=O)(=O)Cc2cccc(C(=O)N3CCOCC3)c2)cc1	1.2	-21	-1	4	1	1
COc1cccc(NC(=O)c2oc3ccccc3c2NC(=O)C(C)(C)C)c1	0.2	81*	8	-4	6	0.9
CCOc1cc(N2CCOCC2)c(OCC)cc1NC(=O)C(NC(=O)c1ccco1)C(C)C (centres undefined)	1	-2	10	x	x	0.9
CC(C)CC(=O)Nc1ccc(N2CCOCC2)cc1	1.1	-6	7	9	-7	0.9
CCOC(=O)C1=C(CN2CCN(c3ccc(F)cc3)CC2)NC(=O)NC1c1cccs1 (centres undefined)	0.1	91*	88*	2	-2	0.1
CCN(CC)c1ccc(/C=N/N2CCN(Cc3cccc4ccccc34)CC2)c(O)c1	0.9	6	0	5	-2	1
CC(=O)c1ccc(OCC(O)Cn2nnc3ccccc32)cc1 (centres undefined)	0.3	72*	76*	x	x	0.2
CCN=c1scc(-c2ccc3c(c2)NC(=O)CO3)n1N=C1CCCC1	0.5	48	54*	4	-4	0.5
O=S(=O)(Nc1ccc2c(c1)nc1n2CCOC1)c1ccc(Cl)cc1	0.3	73*	49	x	x	0.5

Compound activity: PubChem, several laboratories
